The values below come from PubChem BioAssay (NCATS).

Molecules are shown by their SMILES. Records with an inconclusive call do not appear. Active and inactive are the calls of the source. Unless noted, calls follow the shape of the dose curve; as a rule, active = well fitted curve in the direction sought with a large enough effect; inconclusive = small, poorly fitted or top-dose-only effect, or another doubt; inactive = no such curve, though single readings can be large; an effect the other way counts as inactive or inconclusive.

Experiment [1] in a line: P-glycoprotein substrates identified in KB-8-5-11 adenocarcinoma cell line, qHTS therapeutic library screen (AID 1346987). Also: nearly all actives have a fitted effect of over 65% in size. Also: potency is read from the fitted curve at half-maximal effect. An outline of the steps:
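Compounds are pinned in dose-response onto KB-8-5-11 cells (500 cells/well, colchicine-free medium) and left 72 h at 37 degree C. CellTiter-Glo luminescence then yields AC50 values.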

The nature of experiment [2]: qHTS to identify inhibitors of the type 1 interferon - major histocompatibility complex class I in skeletal muscle: primary screen against the NCATS Mechanism Interrogation Plate v5.0 (MIPE) Libary (AID 1347411). Also: potency is read from the fitted curve at half-maximal effect; nearly all actives have a fitted effect of over 65% in size. An outline of the steps:
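Luminescence from CRISPR HiBit-tagged endogenous HLA-B in human myoblasts reported MHC class I level after 24 h of IFN-beta (4 ng/ml) plus compound. Compounds ran as 11-point 1:3 series, top 46 uM final.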

Experiment [3] is described as follows: Primary qHTS for inhibitors of nuclear receptor binding SET domain protein 2 (NSD2) in an isogenic RCH-ACV NSD2 p.E1099K mutant (9B) (AID 1645876). Also: potency is read from the fitted curve at half-maximal effect; nearly all actives have a fitted effect of over 70% in size.
Experiment [4] can be described thus: Primary qHTS for inhibitors of nuclear receptor binding SET domain protein 2 (NSD2) in an RCH-ACV wild type WT cells (2C) (AID 1645877). Also: nearly all actives have a fitted effect of over 70% in size. Also: potency is read from the fitted curve at half-maximal effect.
For experiment [5], the target named is Glutathione peroxidase 1 (Homo sapiens) (UniProt P07203). Put plainly: Primary qHTS Assay for Inhibitors of Recombinant Selenoprotein Glutathione Peroxidase 1 (GPX1) (AID 1845191). Also: nearly all actives have a fitted effect of over 65% in size. An outline of the steps:
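GR-coupled readout: NADPH consumption tracked by fluorescence, ex 340/em 450 nm, at t=0 and after 15 min at RT. Final mix 10 nM GPX1, 1 mM GSH, 0.5 mM CHP, 0.5 mM NADPH, 100 nM GR, 0.01% BSA, following 30 min enzyme–compound preincubation.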

Experiment [6] concerns the target Phospholipid hydroperoxide glutathione peroxidase GPX4 (Homo sapiens) (UniProt P36969). Kind of experiment: Primary qHTS Assay for Inhibitors of Recombinant Selenoprotein Glutathione Peroxidase 4 (GPX4) (AID 1845192). Also: nearly all actives have a fitted effect of over 65% in size. Particulars: outcome: dose series up to 50 µM unless noted. The method, boiled down:
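Steps: GPX4 plus compound, 30 min RT; add GR/GSH/NADPH master mix; start with cumene hydroperoxide; read 340/450 nm fluorescence at 0 and 15 min. Finals were 200 nM GPX4, 1 mM GSH, 0.5 mM CHP, 0.5 mM NADPH, 100 nM GR.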

Experiment [7] is described as follows: qHTS drug screen for cell cycle checkpoint inhibitors in PARPi-resistant BRCA-mutant ovarian cancer cell lines. (AID 1963452; calls by dose curve; also: potency is read from the fitted curve at half-maximal effect). Particulars: PEO1/OlaR viability, CellTiter-Glo luminescence, 96 h; for Z-AUC: stronger effect = lower value. The method, boiled down:
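PEO1, PEO4 and PEO1/OlaR ovarian cancer cells, 600 per well, exposed 96 h at 37C to a dilution series. Viability read by CellTiter-Glo luminescence, normalized to DMSO and empty wells; activity summarized as Z-AUC.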

Experiment [8] is described as follows: qHTS assay to identify inhibitors of the type 1 interferon - major histocompatibility complex class I in skeletal muscle: Counter screen cell viability and HiBit confirmation (AID 1347412). Also: nearly all actives have a fitted effect of over 60% in size. Also: potency is read from the fitted curve at half-maximal effect. As to activity change, negative = inhibition: % is scaled to controls: 0 for no effect and ±100 for the full control effect. Particulars: iHSKM muscle cells + IFN-b, HiBiT or CellTiter-Glo, 24 h. An outline of the steps: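 Luminescence read-out: Nano-Glo HiBiT lytic signal from C-terminally HiBiT-tagged HLA-B in CRISPR-edited human myoblasts, plus CellTiter Glo ATP as viability counter screen. IFN-beta 4.0 ng/ml; 24 hrs treatment at 37 C, 5% CO2.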

The target in experiment [9] is Calcium and integrin-binding protein 1 (Homo sapiens) (UniProt Q99828). Kind of experiment: Primary qHTS for Identification of Calcium Integrin Binding Protein 1 (CIB1) Competitor (AID 1508620). Also: top concentration of the series differs between compounds; % is scaled to controls: 0 for no effect and ±100 for the full control effect. An outline of the steps: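 Fluorescence polarization competition: GST-tagged CIB1 (1 uM final) preincubated with compound 15 min at room temperature, then FITC-labelled alphaIIb peptide (100 nM final) added. After 15 min at room temperature, polarization read at Ex 480/Em 540.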

The target in experiment [10] is Glucocorticoid receptor (Homo sapiens) (UniProt P04150). Kind of experiment: GR-GFP Redistribution (AID 450;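 active = compounds whose dose series gives a full or clear partial fitted curve of increased nuclear translocation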; also: potency is read from the fitted curve at half-maximal effect). The conditions noted are these: U2OS GR-GFP nuclear translocation, laser cytometry, 2 h.
Experiment [11] has the same target. Kind of experiment: GR-EFC Redistribution (AID 451; calls by dose curve; also: potency is read from the fitted curve at half-maximal effect). Particulars: CHO-K1 GR-EFC translocation, beta-gal luminescence, 2 h. An outline of the steps: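 CHO-K1 cells expressing nuclear EA and GR-ED fragments of b-gal; compounds titrated up to 46 uM final, 2 h at 37 C. GR nuclear translocation read as complemented b-gal luminescence after 1 h RT detection.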
In experiment [12] the target is Cytochrome P450 2C9 (Homo sapiens) (UniProt P11712). Put plainly: qHTS Assay for Inhibitors and Substrates of Cytochrome P450 2C9 (AID 883). Also: potency is read from the fitted curve at half-maximal effect; nearly all actives have a fitted effect of over 60% in size. An outline of the steps: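 Human CYP2C9 (10nM) with Luciferin-H at 100uM (its KM) in 25mM KPO4; compound preincubated 10 min at 37C, then NADPH regeneration for 60 min at 37C. Luciferin read by luminescence after detection reagent; normalized to 57uM sulphaphenazole as full inhibition.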

Experiment [13] concerns the target Cytochrome P450 2C19 (Homo sapiens) (UniProt P33261). Kind of experiment: qHTS Assay for Inhibitors and Substrates of Cytochrome P450 2C19 (AID 899). Also: potency is read from the fitted curve at half-maximal effect; nearly all actives have a fitted effect of over 60% in size. An outline of the steps: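 5 nM human CYP2C19 with 10uM Luciferin-H EGE (at KM) in 50mM KPO4, compound preincubated 10 min at 37C, then NADPH regeneration for 60 min at 37C. Luciferin read by luminescence after detection reagent; normalized to 57uM ketoconazole as full inhibition.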

Experiment [14] deals with Ubiquitin carboxyl-terminal hydrolase 1 (Homo sapiens) (UniProt O94782). Put plainly: Inhibitors of USP1/UAF1: Pilot qHTS (AID 504865).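 Also: rhodamine fluorescence freed from ubiquitin-rhodamine substrate followed over time; top concentration of the series differs between compounds; % is scaled to controls: 0 for no effect and ±100 for the full control effect; nearly all actives have a fitted effect of over 35% in size.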 The method, boiled down: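 In 50mM HEPES pH 7.8 containing 0.5mM EDTA, 1mM TCEP, 0.1 mg/ml BSA and 0.01% Tween-20, 1nM USP1/UAF1 is exposed to compound for 15 min, then Ub-Rho (150nM final) is added and fluorescence is read over time.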

The target of experiment [15] is DNA dC->dU-editing enzyme APOBEC-3G (Homo sapiens) (UniProt Q9HC16). Put plainly: qHTS for inhibitors of Vif-A3G interactions: Validation (AID 588379). Also: 0% is about no effect. The method, boiled down: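 Yellow fluorescence (Ex 488, Em 500-530) of Vif-coexpressing HeLa A3G-eYFP cells, scanned by Acumen cytometer, reports blocked A3G degradation. Cells plated at 700/well overnight at 37 deg C before compound addition, then a further overnight compound incubation at 37 deg C.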

Experiment [16] is described as follows: qHTS profiling of the MIPE4 collection as inhibitors of Plasmodium falciparum (3D7) proliferation (AID 743344; call rule not given here;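 also: scaled between DMSO vehicle wells and 0.29 µM artemisinin as full inhibition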). Particulars: P. falciparum 3D7 in erythrocytes, SYBR Green DNA fluorescence, 72 h; at 28.5 µM (top of the series). The method, boiled down:
(§1)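 Parasite DNA was quantified by SYBR Green I fluorescence (ex 485, em 535 nm) after overnight lysis in saponin/Triton buffer at room temperature. Cultures at 0.3% parasitemia and 2.5% hematocrit were first exposed to compound for 72 h at 37 C; signals were normalised to artemisinin (0.29 uM) and vehicle wells.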

A short description of experiment [17]: qHTS profiling of the MIPE4 collection as inhibitors of Plasmodium falciparum (DD2) proliferation (AID 743345; call rule not given here). Particulars: P. falciparum Dd2 in erythrocytes, SYBR Green DNA, 72 h; at 28.5 µM (top of the series). An outline of the steps:
as §1

The nature of experiment [18]: qHTS profiling of the MIPE4 collection as inhibitors of Plasmodium falciparum (DD2) proliferation (Rep 2) (AID 743346; call rule not given here). Particulars: P. falciparum Dd2 in erythrocytes, SYBR Green DNA, 72 h; at 28.5 µM (top of the series). An outline of the steps: as §1
Experiment [19] can be described thus: qHTS profiling of the MIPE4 collection as inhibitors of Plasmodium falciparum (HB3) proliferation (AID 743347; call rule not given here;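 also: plate controls were DMSO vehicle wells for no effect and artemisinin wells for full effect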). The conditions noted are these: P. falciparum HB3 in erythrocytes, SYBR Green DNA, 72 h; at 28.5 µM (top of the series). The method, boiled down: as §1
Experiment [20] has as its system Zika virus NS2B-NS3 protease. Put plainly: Primary screen GU AMC qHTS for Zika virus inhibitors (AID 1347154).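 Also: 0% = no-inhibitor control and -100% = no-enzyme control; nearly all actives have a fitted effect of over 70% in size.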 An outline of the steps:
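Unlinked Zika NS2B hydrophilic domain–NS3 protease complex at 25 nM in 10 mM Tris-HCl pH 8.0, 0.01% Tween 20, with an AMC peptide substrate. Fluorescence change (340/450 nm) over 15 min at room temperature, normalized to controls, fitted to 4-parameter Hill.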

Chain of Glutathione peroxidase 1 (Homo sapiens) (P07203 whole entry, looked up): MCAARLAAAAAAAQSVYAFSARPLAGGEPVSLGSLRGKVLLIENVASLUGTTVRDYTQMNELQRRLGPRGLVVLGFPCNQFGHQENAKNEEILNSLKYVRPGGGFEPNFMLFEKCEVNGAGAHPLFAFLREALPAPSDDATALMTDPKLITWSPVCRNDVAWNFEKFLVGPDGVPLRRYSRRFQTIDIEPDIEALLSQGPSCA
Chain of Calcium and integrin-binding protein 1 (Homo sapiens) (Q99828 whole entry, looked up): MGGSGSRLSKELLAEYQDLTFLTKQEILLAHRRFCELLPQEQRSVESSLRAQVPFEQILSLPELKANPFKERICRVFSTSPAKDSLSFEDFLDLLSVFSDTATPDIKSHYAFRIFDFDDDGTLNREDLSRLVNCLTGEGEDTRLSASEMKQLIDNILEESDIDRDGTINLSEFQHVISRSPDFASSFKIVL
Chain of Glucocorticoid receptor (Homo sapiens) (P04150 whole entry, looked up, the tested form may be a part): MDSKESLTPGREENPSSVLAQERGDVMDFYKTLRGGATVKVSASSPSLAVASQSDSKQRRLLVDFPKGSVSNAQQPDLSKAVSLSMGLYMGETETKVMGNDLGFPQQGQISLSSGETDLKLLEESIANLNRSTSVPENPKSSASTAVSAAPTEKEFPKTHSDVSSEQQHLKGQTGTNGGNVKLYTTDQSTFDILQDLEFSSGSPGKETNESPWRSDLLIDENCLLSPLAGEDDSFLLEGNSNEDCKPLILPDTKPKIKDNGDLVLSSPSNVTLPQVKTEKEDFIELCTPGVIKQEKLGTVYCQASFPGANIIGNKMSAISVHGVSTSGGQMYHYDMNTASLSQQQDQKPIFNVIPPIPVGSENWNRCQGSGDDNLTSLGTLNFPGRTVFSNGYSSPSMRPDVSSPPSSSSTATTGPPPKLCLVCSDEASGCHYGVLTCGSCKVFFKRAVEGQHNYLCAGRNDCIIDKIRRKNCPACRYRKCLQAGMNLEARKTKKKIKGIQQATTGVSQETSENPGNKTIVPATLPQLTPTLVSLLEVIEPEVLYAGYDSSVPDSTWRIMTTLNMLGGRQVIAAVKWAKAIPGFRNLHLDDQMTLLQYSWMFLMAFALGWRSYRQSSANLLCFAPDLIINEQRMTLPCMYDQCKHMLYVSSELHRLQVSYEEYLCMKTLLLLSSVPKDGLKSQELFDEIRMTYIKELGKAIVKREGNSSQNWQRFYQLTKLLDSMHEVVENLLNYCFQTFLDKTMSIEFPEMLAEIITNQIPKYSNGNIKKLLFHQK
Chain of DNA dC->dU-editing enzyme APOBEC-3G (Homo sapiens) (Q9HC16 whole entry, looked up): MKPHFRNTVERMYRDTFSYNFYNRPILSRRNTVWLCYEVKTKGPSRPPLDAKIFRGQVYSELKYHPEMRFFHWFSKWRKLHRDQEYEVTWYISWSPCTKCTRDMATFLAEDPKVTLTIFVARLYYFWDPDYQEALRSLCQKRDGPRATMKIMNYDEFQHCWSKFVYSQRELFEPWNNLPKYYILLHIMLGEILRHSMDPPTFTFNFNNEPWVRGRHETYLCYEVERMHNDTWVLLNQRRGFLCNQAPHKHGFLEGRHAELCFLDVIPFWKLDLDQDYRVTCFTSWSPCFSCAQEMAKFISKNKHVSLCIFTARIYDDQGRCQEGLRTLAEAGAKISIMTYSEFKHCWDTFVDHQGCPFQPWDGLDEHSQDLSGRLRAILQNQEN
Chain of Ubiquitin carboxyl-terminal hydrolase 1 (Homo sapiens) (O94782 whole entry, looked up): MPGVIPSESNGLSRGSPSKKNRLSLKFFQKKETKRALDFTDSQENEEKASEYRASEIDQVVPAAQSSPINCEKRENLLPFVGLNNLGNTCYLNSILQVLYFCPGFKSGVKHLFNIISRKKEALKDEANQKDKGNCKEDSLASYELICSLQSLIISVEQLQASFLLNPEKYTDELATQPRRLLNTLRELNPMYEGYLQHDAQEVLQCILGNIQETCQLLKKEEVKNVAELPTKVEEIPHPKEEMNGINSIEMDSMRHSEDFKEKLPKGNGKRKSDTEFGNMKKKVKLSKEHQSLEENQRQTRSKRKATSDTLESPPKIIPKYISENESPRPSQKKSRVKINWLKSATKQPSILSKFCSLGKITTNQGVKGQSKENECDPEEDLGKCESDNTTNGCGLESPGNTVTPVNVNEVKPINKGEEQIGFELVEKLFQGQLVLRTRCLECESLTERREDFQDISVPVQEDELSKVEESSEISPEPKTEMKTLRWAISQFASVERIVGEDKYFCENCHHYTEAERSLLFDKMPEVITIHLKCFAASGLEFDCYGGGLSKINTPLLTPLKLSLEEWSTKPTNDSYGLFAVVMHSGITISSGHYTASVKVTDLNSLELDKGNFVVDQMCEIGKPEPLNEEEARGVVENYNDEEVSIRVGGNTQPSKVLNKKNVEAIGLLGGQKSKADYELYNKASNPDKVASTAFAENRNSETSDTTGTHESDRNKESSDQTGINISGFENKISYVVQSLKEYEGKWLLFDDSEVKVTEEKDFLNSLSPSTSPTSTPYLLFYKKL
Chain of Cytochrome P450 2C19 (Homo sapiens) (P33261 whole entry, looked up): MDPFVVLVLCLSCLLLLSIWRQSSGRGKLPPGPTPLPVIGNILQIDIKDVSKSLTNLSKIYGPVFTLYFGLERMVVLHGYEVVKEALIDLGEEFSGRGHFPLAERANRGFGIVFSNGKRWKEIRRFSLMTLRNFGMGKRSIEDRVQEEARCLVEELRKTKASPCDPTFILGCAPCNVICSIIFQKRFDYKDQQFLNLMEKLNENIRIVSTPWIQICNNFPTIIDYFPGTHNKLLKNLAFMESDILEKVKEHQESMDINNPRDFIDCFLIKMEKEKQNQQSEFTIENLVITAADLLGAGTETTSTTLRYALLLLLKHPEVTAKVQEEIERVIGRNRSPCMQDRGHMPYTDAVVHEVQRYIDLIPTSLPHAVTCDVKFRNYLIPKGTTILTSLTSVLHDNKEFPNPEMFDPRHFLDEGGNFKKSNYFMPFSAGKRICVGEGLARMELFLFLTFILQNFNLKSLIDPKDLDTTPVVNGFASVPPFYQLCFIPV
Chain of Phospholipid hydroperoxide glutathione peroxidase GPX4 (Homo sapiens) (P36969 whole entry, looked up): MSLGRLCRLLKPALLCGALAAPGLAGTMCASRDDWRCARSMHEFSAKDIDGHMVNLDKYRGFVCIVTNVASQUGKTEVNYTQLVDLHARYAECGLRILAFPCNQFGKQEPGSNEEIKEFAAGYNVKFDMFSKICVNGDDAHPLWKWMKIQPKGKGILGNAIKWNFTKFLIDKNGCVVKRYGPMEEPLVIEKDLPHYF
Chain of Cytochrome P450 2C9 (Homo sapiens) (P11712 whole entry, looked up): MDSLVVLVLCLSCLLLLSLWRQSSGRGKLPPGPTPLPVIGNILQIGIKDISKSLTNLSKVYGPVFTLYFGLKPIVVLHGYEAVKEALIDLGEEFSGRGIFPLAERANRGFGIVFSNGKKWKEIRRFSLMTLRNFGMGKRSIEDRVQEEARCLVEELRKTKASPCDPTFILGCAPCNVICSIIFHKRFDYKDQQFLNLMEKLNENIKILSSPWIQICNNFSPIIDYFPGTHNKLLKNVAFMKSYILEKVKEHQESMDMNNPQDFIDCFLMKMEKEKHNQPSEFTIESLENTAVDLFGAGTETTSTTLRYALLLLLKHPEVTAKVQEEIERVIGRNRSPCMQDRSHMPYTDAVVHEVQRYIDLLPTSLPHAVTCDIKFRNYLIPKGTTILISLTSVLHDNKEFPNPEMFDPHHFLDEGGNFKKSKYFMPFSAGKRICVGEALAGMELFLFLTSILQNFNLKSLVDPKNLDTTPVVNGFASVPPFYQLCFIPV

In the case of `CN1C/C=C/CCOc2cccc(c2)-c2ccnc(n2)Nc2cccc(c2)C1`, the Potency is 0.231 µM (active) in [1]; 0.165 µM (active) in experiment [2]; 0.092 µM (active) in experiment [3]; 0.0731 µM (active) in [4]; 0.549 µM (active) in experiment [7]; 0.111 µM (active) in experiment [8] (HiBiT). The Potency entry in experiment [5] and in [6] was “inactive” throughout. Also, the Z-AUC was -1.71 in experiment [7] (measured here: PEO1 parental Z-AUC) and -1.51 in experiment [7] (measured here: PEO4 Z-AUC). For the same compound, the activity change, negative = inhibition in [8] (Viability, at 45.9 µM (top of the series)) was -20% (inactive).

Take `Cc1ccc(NS(=O)(=O)c2cc3c(cc2NC(C)CO)NC(=O)CC3)cc1C` (stereo not drawn): the Potency entry in experiment [1] and in experiment [5] was “inactive” each time. The result in experiment [9] was inactive.

On to `C=CCN(/C=C1\C(=O)OC(COC)C2(C)C1=C(O)C(=O)C1=C2C(OC(C)=O)CC2(C)C(=O)CCC12)CC=C` (stereo not drawn), for which the Potency entry in experiment [1] was “inactive”. Besides, the Potency in [3] was 9.2 µM (active); in experiment [4] it was 11.6 µM (active).

`Cc1ccc(NS(=O)(=O)c2cc3c(cc2N[C@@H](C)CO)NC(=O)CC3)cc1Cl`: the Potency entry in [1] and in experiment [5] was “inactive” in each case. For the same compound, the outcome in experiment [9] was inactive.

On to `O=C(O)c1ccc2c3c1cccc3c(=O)n1c3ccccc3nc21`, for which the Potency in [10] was > 46 µM (inactive); in [11] it was > 46 µM (inactive); in [12], 0.158 µM (active); in [13], 3.98 µM (active). For the same compound, the Potency result in experiment [14], in experiment [15], in [1], in experiment [20] and in experiment [4] was “inactive” in each case. This compound also returned a parasite growth, % of DMSO control in [16] of 91.8%. The parasite growth remaining, % of DMSO control (lower = more inhibition) in experiment [17] worked out at 97.7%. Also, the parasite growth, % of control (lower = inhibition) in [18] worked out at 85.8%. In experiment [19], this compound yielded a growth, % of control of 60.1%.
